Source: publication PMC4336329 (PLoS ONE, 2015)
The campaign covered roughly 310,000 compounds. About 14,000 (4.5%) showed an effect of 50% or more. The effect is printed as a negative number. This excerpt belongs to a sample that is enriched for strong results.

What follows are compounds tested against human ether-à-go-go-related gene (hERG) potassium channel (human, UniProt Q12809) (assay: primary screen, population patch clamp on CHO cells stably expressing hERG; higher = less effect of the substance).
Sequence of human ether-à-go-go-related gene (hERG) potassium channel (Q12809 whole entry, looked up): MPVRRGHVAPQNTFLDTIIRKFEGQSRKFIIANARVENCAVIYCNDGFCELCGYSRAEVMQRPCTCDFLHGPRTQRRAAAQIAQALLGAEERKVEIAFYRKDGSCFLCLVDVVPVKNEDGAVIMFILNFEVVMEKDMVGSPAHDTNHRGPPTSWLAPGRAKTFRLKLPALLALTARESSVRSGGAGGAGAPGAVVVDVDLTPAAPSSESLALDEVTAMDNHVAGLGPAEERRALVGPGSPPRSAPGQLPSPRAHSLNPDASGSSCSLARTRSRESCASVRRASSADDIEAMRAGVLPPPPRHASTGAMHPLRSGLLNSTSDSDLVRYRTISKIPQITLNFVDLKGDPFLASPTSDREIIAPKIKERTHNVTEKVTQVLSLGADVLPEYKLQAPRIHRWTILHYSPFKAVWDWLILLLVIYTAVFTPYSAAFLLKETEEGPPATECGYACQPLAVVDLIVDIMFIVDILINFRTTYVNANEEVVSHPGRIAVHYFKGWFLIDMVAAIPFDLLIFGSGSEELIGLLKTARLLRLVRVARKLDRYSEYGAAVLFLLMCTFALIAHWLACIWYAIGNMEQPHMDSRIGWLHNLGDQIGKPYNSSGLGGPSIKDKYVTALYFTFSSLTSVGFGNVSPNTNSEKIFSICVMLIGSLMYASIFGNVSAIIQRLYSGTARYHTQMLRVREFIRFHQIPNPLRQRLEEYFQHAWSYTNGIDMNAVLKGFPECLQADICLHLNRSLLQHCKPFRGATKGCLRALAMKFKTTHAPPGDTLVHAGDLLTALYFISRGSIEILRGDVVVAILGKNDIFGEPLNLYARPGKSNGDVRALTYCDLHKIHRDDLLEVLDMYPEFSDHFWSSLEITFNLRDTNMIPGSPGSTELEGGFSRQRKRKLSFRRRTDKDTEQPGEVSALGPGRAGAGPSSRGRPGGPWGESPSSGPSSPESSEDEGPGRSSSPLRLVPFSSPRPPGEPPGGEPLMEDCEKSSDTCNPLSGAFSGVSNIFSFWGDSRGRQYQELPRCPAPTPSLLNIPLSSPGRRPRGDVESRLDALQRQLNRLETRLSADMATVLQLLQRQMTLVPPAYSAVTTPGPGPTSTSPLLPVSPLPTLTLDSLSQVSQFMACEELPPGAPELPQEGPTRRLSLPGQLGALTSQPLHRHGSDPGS
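Also: peak tail current of the secondary pulse compared with the same well before compound.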

Row | SMILES | hERG current change (%, negative = inhibition) at 10uM [%]
1 | COc1ccc(C2C(C(=O)c3sc(C)nc3C)=C(O)C(=O)N2CCN(C)C)cc1 (centres unmarked) | -6.4
2 | COCCn1c(SCC(=O)N2CCC(C)CC2)nc2ccccc2c1=O | -62.8
3 | COc1ccccc1CCc1nnc(CCC(=O)NCCOc2cccnc2)o1 | 7.9
4 | CC(=O)Nc1ccc(Nc2cc(C)c3ccccc3n2)cc1 | -27.4
5 | O=C(O)c1ccc(NS(=O)(=O)c2ccc(Cl)cc2)cc1 | 0.513
6 | Cc1cc(N2CCN(c3nc4ccccc4s3)CC2)n2ncnc2n1 | -77.6
7 | O=C(Nc1nc(-c2ccc(F)cc2)cs1)C1CCN(C(=O)c2ccc(F)cc2)CC1 | -54.7
8 | O=C(NCCc1ccco1)c1nn(Cc2ccccc2)c(=O)c2ccccc12 | 10.3
9 | Cc1ccc(C(=O)N2CCC(C)CC2)cc1C | 8.09
10 | CC(C)(C)NC(=O)C(c1ccncc1)N(CC1CCCO1)C(=O)Cn1nnc(-c2ccc(F)cc2)n1 (centres unmarked) | -3.33
11 | CCOc1ccccc1N1CC(C(=O)N(C)Cc2cccnc2)CC1=O (centres unmarked) | 15
12 | O=C(Nc1cccc(F)c1)NC1CC2CCCC(C1)N2C1CC1 (centres unmarked) | -8.34
13 | Cc1ccc(C(=S)N2CCN(Cc3ccccc3)CC2)cc1 | -42.9
14 | COc1ccc(S(=O)(=O)N2CCN(C(=O)c3ccc(C)o3)CC2)cc1 | -5.16
15 | CCn1c(SCC(=O)Nc2ccccc2C)nc2nc3c(cc2c1=O)COC(C)(C)C3 | -21.4
16 | CCCCc1cc2c(cc1NC(=O)CN1CCCCC1)OCCO2.Cl | 3.82
17 | CCCc1cc(NCCCCO)n2c(nc3ccccc32)c1C#N | -53.1
18 | Cc1cc(C(=O)NNC(=O)c2ccc(C)s2)c(C)o1 | 3.91
19 | O=C(NC1CC2CCCC(C1)N2Cc1ccc(F)cc1)c1ccc(F)cc1 (centres unmarked) | -70.8
20 | O=C(c1ccc(F)cc1)N1CCCC(c2nc(-c3ccncc3)no2)C1 (centres unmarked) | -65.6
21 | COc1cccc(C(=O)NC2CCN(CC(=O)NCc3ccccc3OC)CC2)c1 | -10.7
22 | CN(CCc1cnn(C)c1)Cc1cn(C)nc1-c1ccccc1F | 9.85
23 | COc1cccc(CNc2nc3nc(C)cc(C)n3n2)c1 | -15.6
24 | CCCCNc1c2c(nc3c(-c4ccccc4)c(C)nn13)CCC2 | -3.59
25 | COc1cccc(N/N=C/c2cccc(Br)c2O)c1 | -11.1

Row | SMILES | hERG current change (%, negative = inhibition) at 10uM [%]
26 | Cc1c(O)ccc2c(O)c(NC(=O)c3ccc4c(c3)CCC(C)(C)O4)c(=O)oc12 | 6.09
27 | Cc1ccc(S(=O)(=O)NCCC(=O)N2CCN(c3cccc(Cl)c3)CC2)cc1C | 4.35
28 | C=CCOCCN(C)C1=NS(=O)(=O)c2cc([N+](=O)[O-])ccc21 | -19.8
29 | CCC(=O)NC(c1ccc(OC)cc1)c1c(O)ccc2ccccc12 (centres unmarked) | 3.82
30 | O=C(NCCc1c[nH]c2ccccc12)/C(=C\c1cccnc1)NC(=O)c1ccccc1F | -58.5
31 | CC1CC1C(=O)OCC(=O)NNC(=O)c1ccc([N+](=O)[O-])cc1 (centres unmarked) | -2.32
32 | CC(=O)Nc1ccc(S(=O)(=O)N2CC(=O)NC(=O)C2)cc1 | 29.9
33 | CC(NC(=O)c1ccco1)C12CC3CC(CC(C3)C1)C2 (centres unmarked) | -50.1
34 | CC(=O)c1ccc(OCCCC(=O)N2CCN(S(=O)(=O)c3cc(C)ccc3C)CC2)cc1 | -37.1
35 | Nc1nc(SCC(=O)NCCCO)nc2sc3c(c12)CCC3 | -3.17
36 | CS(=O)(=O)N(Cc1ccc(C(=O)NN=C2CCCC2)cc1)c1ccccc1 | 8.63
37 | CCOC(=O)C1CCN(CCC(=O)Nc2ccc(F)cc2)CC1 | -31
38 | CCCCOC(=O)c1ccc(NC(=O)c2ocnc2C)cc1 | -8.8
39 | Cc1ccc(OCCCCn2c(CO)nc3ccccc32)cc1 | -14.6
40 | NC(=O)c1oc2ccccc2c1NC(=O)c1nc2ccccc2s1 | 6.28
41 | COc1cc(CNCCCN2CCOCC2)c(Br)cc1OC(C)C.Cl | 5.58
42 | CN(c1cccc2cccnc12)S(=O)(=O)c1ccccc1 | -8.43
43 | Cc1cc(C)c2c(=O)[nH]n(C3CC(C)N(C)CC3C)c2n1 (centres unmarked) | 4.5
44 | O=C(CCNC(=O)c1ccco1)Nc1ccccc1OC(F)F | 10.4
45 | COC(=O)c1ccc2c(c1)NC1=C(C(=O)CC(C)(C)C1)C(c1ccncc1)N2 (centres unmarked) | -4.48
46 | CCOC(=O)c1c(NC(=O)CN2CCN(C(=O)c3ccco3)CC2)sc(C)c1C | -8.41
47 | Cc1oc2c(C)c3oc(=O)c(CCC(=O)N4C[C@H]5C[C@@H](C4)c4cccc(=O)n4C5)c(C)c3cc2c1C | -51.7
48 | Fc1cccc(Cc2noc(CN3CCCN(C4Cc5ccccc5C4)CC3)n2)c1 | -86.5
49 | Nc1cccc(-n2cccc2)c1 | 18.5
50 | CN(C)c1cc2c(cc1NS(=O)(=O)c1ccccc1)n(C)c(=O)n2C | 10.5
